Laboratory results as given in PubChem BioAssay (EPA / NIEHS).
Results filed as inconclusive are left out. Activity calls are given as the source filed them. The calls were made as follows: active = hit-call score of the fitted dose curve at least 0.9, where 1 is the maximum; inconclusive = response in the unintended direction; inactive = score below 0.9.

Read-out: HMG-CoA synthase (HMGCS2), HMGCS2 (gene 3158)
Experiment: CLD_HMGCS2_24hr: CellzDirect (CLD) Gene Expression Assay for HMG-CoA synthase (HMGCS2) at 24 hours (AID 2283691)
Summary of the method: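 Primary human hepatocytes from two donor preparations, dosed daily with fresh solutions; vehicle 0.2% DMSO, 24 h harvest. HMGCS2 mRNA quantified by qNPA with S1 nuclease digestion and chemiluminescence; gain fitted versus DMSO, cytotoxicity annotated by morphology.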

Sequence of Glyceraldehyde-3-phosphate dehydrogenase (Homo sapiens) (P04406 whole entry, looked up): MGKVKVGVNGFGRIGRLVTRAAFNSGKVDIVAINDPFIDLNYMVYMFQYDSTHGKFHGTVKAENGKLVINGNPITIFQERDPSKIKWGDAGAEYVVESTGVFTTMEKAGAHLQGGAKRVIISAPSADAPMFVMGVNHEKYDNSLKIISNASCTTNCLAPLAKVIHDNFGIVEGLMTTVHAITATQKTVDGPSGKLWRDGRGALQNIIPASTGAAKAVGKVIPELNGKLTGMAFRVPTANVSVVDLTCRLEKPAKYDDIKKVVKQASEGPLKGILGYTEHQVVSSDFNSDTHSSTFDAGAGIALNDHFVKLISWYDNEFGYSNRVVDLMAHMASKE

| SMILES | outcome |
| --- | --- |
| CCOP(=O)(OCC)Oc1cc(C)nc(C(C)C)n1 | inactive |
| CC(COc1ccc(Oc2ccccc2)cc1)Oc1ccccn1 (centres undefined) | inactive |
| CSC1=N[C@@](C)(c2ccccc2)C(=O)N1Nc1ccccc1 | inactive |
| CCc1cnc(C2=NC(C)(C(C)C)C(=O)N2)c(C(=O)O)c1 (centres undefined) | inactive |
| CC[C@H](C)[C@H]1O[C@]2(C=C[C@@H]1C)C[C@@H]1C[C@@H](C/C=C(\C)[C@@H](O[C@H]3C[C@H](OC)[C@@H](O[C@H]4C[C@H](OC)[C@@H](NC)[C@H](C)O4)[C@H](C)O3)[C@@H](C)/C=C/C=C3\CO[C@@H]4[C@H](O)C(C)=C[C@@H](C(=O)O1)[C@]34O)O2 | inactive |
| COc1cc(OC)nc(Sc2cccc(Cl)c2C(=O)O)n1 | inactive |
| CC(Oc1cccc(Cl)c1)C(=O)O (centres undefined) | inactive |
| CNC(=O)ON=C(SC)C(=O)N(C)C | inactive |
| COP(=O)(OC)C(O)C(Cl)(Cl)Cl (centres undefined) | inactive |
| CC(=NC#N)N(C)Cc1ccc(Cl)nc1 | inactive |
| CCCCOC(=O)c1ccccc1C(=O)O | inactive |
| O=C(O)c1cc(Oc2ccc(C(F)(F)F)cc2Cl)ccc1[N+](=O)[O-] | inactive |
| CC1=NNC(=O)N(/N=C/c2cccnc2)C1 | inactive |
| C[N+]1(C)CCCCC1 | inactive |
| CCCCOC(=O)[C@@H](C)Oc1ccc(Oc2ccc(C#N)cc2F)cc1 | inactive |
| CCCSP(=O)(OCC)SCCC | inactive |
| CCOP(=S)(OCC)OC(Cl)C(Cl)(Cl)Cl (centres undefined) | inactive |
| CN(C)[C@@H]1C(=O)C(C(N)=O)=C(O)[C@@]2(O)C(=O)C3=C(O)c4c(O)cccc4[C@@](C)(O)[C@H]3[C@H](O)[C@@H]12 | inactive |
| O=c1ccc(=O)[nH][nH]1 | inactive |
| CCOP(=S)(OCC)SCCSCC | inactive |

Read-out: Glyceraldehyde-3-phosphate dehydrogenase (Homo sapiens) (UniProt P04406)
Experiment: CLD_GAPDH_24hr: CellzDirect (CLD) Gene Expression Assay for Baseline Control (Glyceraldehyde 3-phosphate dehydrogenase) at 24 hours (AID 2283692)
Summary of the method: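 Primary human hepatocytes (two donor preparations) dosed daily for two days, 0.2% DMSO vehicle; GAPDH mRNA measured at 24 h by qNPA chemiluminescence as a background control, gain-of-signal fitted against DMSO.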

| SMILES | outcome |
| --- | --- |
| COc1ccc(C(=CC(=O)N2CCOCC2)c2ccc(Cl)cc2)cc1OC | inactive |
| S=C1NCCN1 | inactive |
| CCOP(=O)(OCC)Oc1cc(C)nc(C(C)C)n1 | inactive |
| CC(C)N(C(=O)SCC(Cl)=C(Cl)Cl)C(C)C | inactive |
| CCc1cnc(C2=NC(C)(C(C)C)C(=O)N2)c(C(=O)O)c1 (centres undefined) | inactive |
| CC[C@H](C)[C@H]1O[C@]2(C=C[C@@H]1C)C[C@@H]1C[C@@H](C/C=C(\C)[C@@H](O[C@H]3C[C@H](OC)[C@@H](O[C@H]4C[C@H](OC)[C@@H](NC)[C@H](C)O4)[C@H](C)O3)[C@@H](C)/C=C/C=C3\CO[C@@H]4[C@H](O)C(C)=C[C@@H](C(=O)O1)[C@]34O)O2 | inactive |
| COc1cc(OC)nc(Sc2cccc(Cl)c2C(=O)O)n1 | inactive |
| CC(Oc1cccc(Cl)c1)C(=O)O (centres undefined) | inactive |
| CNC(=O)ON=C(SC)C(=O)N(C)C | inactive |
| CCCCOC(=O)c1ccccc1C(=O)O | inactive |
| CN(C)NC(=O)CCC(=O)O | inactive |
| C#CCC1=C(C)C(OC(=O)C2C(C=C(C)C)C2(C)C)CC1=O (centres undefined) | inactive |
| CSc1nnc(C(C)(C)C)c(=O)n1N | inactive |
| O=C(O)c1cc(Oc2ccc(C(F)(F)F)cc2Cl)ccc1[N+](=O)[O-] | inactive |
| N#CSCSC#N | inactive |
| CCCOCC(=Nc1ccc(Cl)cc1C(F)(F)F)n1ccnc1 | inactive |
| CC1=NNC(=O)N(/N=C/c2cccnc2)C1 | inactive |
| CCc1cccc(CC)c1N(COC)C(=O)CCl | inactive |
| CNC(=O)ON=C(C)SC | inactive |
| Nc1nc(N)nc(NC2CC2)n1 | inactive |
| CCCCOC(=O)[C@@H](C)Oc1ccc(Oc2ccc(C#N)cc2F)cc1 | inactive |
| CCOP(=S)(OCC)OC(Cl)C(Cl)(Cl)Cl (centres undefined) | inactive |
| COP(=O)(NC(C)=O)SC (centres undefined) | inactive |
| CN(C)[C@@H]1C(=O)C(C(N)=O)=C(O)[C@@]2(O)C(=O)C3=C(O)c4c(O)cccc4[C@@](C)(O)[C@H]3[C@H](O)[C@@H]12 | inactive |
| O=c1ccc(=O)[nH][nH]1 | inactive |
| CCCOc1nn(C(=O)NS(=O)(=O)c2ccccc2C(=O)OC)c(=O)n1C | inactive |
| CCOP(=O)(NC(C)C)Oc1ccc(SC)c(C)c1 (centres undefined) | inactive |
| CC(C)=CC1C(C(=O)OCN2C(=O)C3=C(CCCC3)C2=O)C1(C)C (centres undefined) | inactive |

Read-out: alkyl and aryl transferase (GSTA2), GSTA2 (gene 2939)
Experiment: CLD_GSTA2_24hr: CellzDirect (CLD) Gene Expression Assay for alkyl and aryl transferase (GSTA2) at 24 hours (AID 2283693)
Summary of the method: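 Primary human hepatocytes (two donor preparations) dosed daily for two days with chemicals at multiple concentrations (vehicle 0.2% DMSO); GSTA2 mRNA at 24 h measured by qNPA chemiluminescence, gain-of-signal versus DMSO.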

| SMILES | outcome |
| --- | --- |
| COc1ccc(C(=CC(=O)N2CCOCC2)c2ccc(Cl)cc2)cc1OC | inactive |
| S=C1NCCN1 | inactive |
| CCOP(=O)(OCC)Oc1cc(C)nc(C(C)C)n1 | inactive |
| CC(C)N(C(=O)SCC(Cl)=C(Cl)Cl)C(C)C | inactive |
| CSC1=N[C@@](C)(c2ccccc2)C(=O)N1Nc1ccccc1 | inactive |
| CCc1cnc(C2=NC(C)(C(C)C)C(=O)N2)c(C(=O)O)c1 (centres undefined) | inactive |
| COc1cc(OC)nc(Sc2cccc(Cl)c2C(=O)O)n1 | inactive |
| CNC(=O)ON=C(SC)C(=O)N(C)C | inactive |
| COP(=O)(OC)C(O)C(Cl)(Cl)Cl (centres undefined) | inactive |
| CCCCOC(=O)c1ccccc1C(=O)O | inactive |
| C#CCC1=C(C)C(OC(=O)C2C(C=C(C)C)C2(C)C)CC1=O (centres undefined) | inactive |
| CSc1nnc(C(C)(C)C)c(=O)n1N | inactive |
| N#CSCSC#N | inactive |
| CCCOCC(=Nc1ccc(Cl)cc1C(F)(F)F)n1ccnc1 | inactive |
| CC1=NNC(=O)N(/N=C/c2cccnc2)C1 | inactive |
| CCc1cccc(CC)c1N(COC)C(=O)CCl | inactive |
| CNC(=O)ON=C(C)SC | inactive |
| C[N+]1(C)CCCCC1 | inactive |
| Nc1nc(N)nc(NC2CC2)n1 | inactive |
| CCCCOC(=O)[C@@H](C)Oc1ccc(Oc2ccc(C#N)cc2F)cc1 | inactive |
| CCCSP(=O)(OCC)SCCC | inactive |
| CCOP(=S)(OCC)OC(Cl)C(Cl)(Cl)Cl (centres undefined) | inactive |
| CN(C)[C@@H]1C(=O)C(C(N)=O)=C(O)[C@@]2(O)C(=O)C3=C(O)c4c(O)cccc4[C@@](C)(O)[C@H]3[C@H](O)[C@@H]12 | inactive |
| CCCOc1nn(C(=O)NS(=O)(=O)c2ccccc2C(=O)OC)c(=O)n1C | inactive |
| CCOP(=O)(NC(C)C)Oc1ccc(SC)c(C)c1 (centres undefined) | inactive |
| CCOP(=S)(OCC)SCCSCC | inactive |
